Where “and” joins values, the source holds several entries; their conditions need not be identical. Equal entries are not always repeated. Hit rate of the full screen: of about 5,500 compounds, about 2,000 (36%) were called active. Roughly 18% stayed inconclusive and do not appear here. No stated cut-off is given here; in the data, active means normalized growth mostly below about 0.91 (no sharp cut-off); inconclusive means no clear call, values can overlap the other calls; inactive means mostly above about 0.92. Some of the results follow.
Assay: chemical genetic growth profiling, strain panel (AID 1159580);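 further: tested at 20 µM; growth read once vehicle control cultures reached saturation at 30 °C; 1 = growth at the plate median or of vehicle wells; lower values mean less growth of the strain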
Conditions: S. cerevisiae deletion strains, growth OD

Measured: normalized growth

CC(=O)OC[C@@]1(O)C[C@@]23CCC4c5ccoc5CC[C@]4(C)C2CC[C@@H]1C3 (some centres not stated)
active: locus YAL026C, strain drs2, hits give low values 0.901 | locus YDR137W, strain rgp1, hits give low values 0.805 | locus YDR318W, strain mcm21, hits give low values 0.911 | locus YDR392W, strain spt3, hits give low values 0.576 | locus YGL253W, strain hxk2, hits give low values 0.91 | locus YGR229C, strain SMI1, hits give low values 0.804 | locus YHR013C, strain ard1, hits give low values 1.19 [resistant] | locus YHR079C, strain IRE1 (second series), hits give low values 0.924 | locus YHR142W, strain chs7, hits give low values 0.846 | locus YJR066W, strain TOR1, hits give low values 0.825
inactive: locus YAL013W, strain DEP1, hits give low values 0.985 | locus YAL021C, strain ccr4, hits give low values 1.03 | locus YAL030W, strain snc1, hits give low values 1.02 | locus YBL061C, strain skt5, hits give low values 0.988 | locus YBR009C, strain hhf1, hits give low values 0.97 | locus YBR021W, strain FUR4, hits give low values 0.964 | locus YBR023C, strain chs3, hits give low values 0.953 | locus YBR171W, strain sec66, hits give low values 0.986 | locus YBR229C, strain ROT2, hits give low values 0.998 | locus YBR231C, strain swc5, hits give low values 1.01 | locus YBR279W, strain paf1, hits give low values 1.02 | locus YCL011C, strain gbp2, hits give low values 0.998 | locus YCL016C, strain dcc1, hits give low values 0.975 | locus YCL029C, strain bik1, hits give low values 0.963 | locus YCL061C, strain MRC1, hits give low values 0.98 | locus YCL069W, strain vba3, hits give low values 1 | locus YCR088W, strain abp1, hits give low values 0.997 | locus YDL005C, strain med2, hits give low values 1.02 | locus YDL035C, strain GPR1, hits give low values 0.899 | locus YDL040C, strain nat1, hits give low values 1 | locus YDL074C, strain BRE1, hits give low values 0.88 | locus YDL101C, strain DUN1, hits give low values 0.986 | locus YDL134C, strain PPH21, hits give low values 0.973 | locus YDL185W, strain tfp1, hits give low values 0.968 | locus YDL192W, strain arf1, hits give low values 0.932 | locus YDR001C, strain nth1, hits give low values 1 | locus YDR069C, strain doa4, hits give low values 1.02 | locus YDR101C, strain arx1, hits give low values 0.965 | locus YDR150W, strain NUM1, hits give low values 0.948 | locus YDR159W, strain sac3, hits give low values 0.991 | locus YDR162C, strain NBP2, hits give low values 0.97 | locus YDR195W, strain ref2 0.993 | locus YDR297W, strain sur2, hits give low values 1.01 | locus YDR334W, strain swr1, hits give low values 1.01 | locus YDR335W, strain msn5, hits give low values 1 | locus YDR388W, hits give low values 0.977 | locus YDR502C, strain sam2, hits give low values 0.956 | locus YEL003W, strain gim4, hits give low values 1 | locus YEL037C, strain rad23, hits give low values 0.992 | locus YEL061C, strain CIN8 (second series), hits give low values 1 | locus YEL061C, strain CIN8, hits give low values 0.986 | locus YER015W, strain faa2, hits give low values 1.01 | locus YER016W, strain bim1, hits give low values 0.996 | locus YER110C, hits give low values 0.95 | locus YER111C, strain swi4, hits give low values 0.995 | locus YER155C, strain BEM2 (second series), hits give low values 0.987 | locus YER155C, strain BEM2, hits give low values 0.972 | locus YER167W, strain BCK2, hits give low values 0.929 | locus YFR010W, strain ubp6, hits give low values 0.985 | locus YGL078C, strain dbp3, hits give low values 0.966 | locus YGL086W, strain mad1, hits give low values 0.931 | locus YGL167C, strain pmr1, hits give low values 1 | locus YGL173C, strain kem1, hits give low values 1.03 | locus YGL227W, strain vid30, hits give low values 1.01 | locus YGL240W, strain doc1, hits give low values 1 | locus YGL248W, strain PDE1, hits give low values 0.98 | locus YGR078C, strain PAC10, hits give low values 0.934 | locus YGR135W, strain pre9, hits give low values 0.95 | locus YGR252W, strain gcn5, hits give low values 0.912 | locus YHR027C, strain rpn1, hits give low values 1.01 | locus YHR030C, strain SLT2, hits give low values 0.943 and 0.867 | locus YHR079C, strain IRE1, hits give low values 0.918 | locus YHR094C, strain hxt1, hits give low values 0.96 | locus YHR129C, strain ARP1, hits give low values 0.985 | locus YHR200W, strain rpn10, hits give low values 0.96 | locus YIL066C, strain RNR3, hits give low values 0.981 | locus YIL073C, strain SPO22, hits give low values 0.991 | locus YIL125W, strain kgd1, hits give low values 0.965 | locus YIR030C, strain dcg1, hits give low values 0.974 | locus YJL092W, strain hpr5, hits give low values 1 | locus YJL095W, strain BCK1 (second series), hits give low values 1.01 | locus YJL095W, strain BCK1, hits give low values 0.909 and 0.89 | locus YJL115W, strain asf1, hits give low values 1.01 | locus YJL129C, strain trk1, hits give low values 0.984 | locus YJL134W, strain LCB3, hits give low values 0.973 | locus YJL154C, strain vps35, hits give low values 1 | locus YJL164C, strain tpk1, hits give low values 0.973 | locus YJL166W, strain qcr8, hits give low values 0.996 | locus YJL168C, strain set2, hits give low values 0.983 | locus YJL187C, strain SWE1 (second series), hits give low values 0.961 | locus YJL187C, strain SWE1, hits give low values 1.01 | locus YJR043C, strain POL32, hits give low values 0.954
